# The sample as a whole holds a higher share of hits than the screen did.
# ERK AVP inh = vasopressin-driven ERK pathway inhibition. HEK293-V1b, vasopressin-stimulated pERK AlphaScreen. Potency, µM (titrated, usually from 57.5 µM), without a hit: at the highest dose activity, negative = inhibition, most hits filed as inhibitors. hit rate 0.99% among 72,000. AID 995; note: potency is the fitted concentration of half-maximal effect; % is set by controls: 0 for no effect and ±100 for the full control effect; nearly all actives have a fitted effect of over 55% in size
#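 V1b-HEK293 cells; cpd 30 min 37C; 25 nM vasopressin 5 min; lyse 10 min; AlphaScreen beads 5 hr RT. Normalized to DMSO basal and 25 nM vasopressin; AC50 by Hill fit.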
# HBB splice mod = hemoglobin beta splicing modulation; hit rate 0.06% among 65,000; HBB splicing reporter cell assay, activation; EGFP reporter with mutant IVS2-654 intron; response scale: normalised to 500 nM splice-correcting PNA; AID 925; Potency, µM (top dose mostly 46.1 µM), for the others: top-dose activation, hits mostly activators; note: potency is the fitted concentration of half-maximal effect; 0% is about no effect
#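 HeLa cells stably expressing EGFP interrupted by mutant beta-globin intron 2 (IVS2-654), 500/well in 2% FCS. Treated with compound for 2 days at 37C. Splicing correction scored as total well GFP intensity (488 nm excitation, 500-520 nm emission); 500 nM antisense PNA served as control.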
# GFP derepression = derepresses silenced GFP locus in mouse C127i cells. mouse C127i GFP locus derepression, cytometry, 30 h. Potency, µM (highest dose often 46.1 µM), for inactives: at the highest dose GFP derepression (activation). hit rate 0.09% among 68,000; note: % of control where 0% means no effect
#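 Murine C127i mammary cells carrying a silenced, stably integrated CMV-driven GFP reporter were treated with compound for 30 hours at 37 C. After PBS washes, GFP-positive cells were counted by laser-scanning microplate cytometry.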
# CRE Fsk mod = CRE-bla signaling modulation under forskolin stimulation; CHO CRE-bla reporter (cAMP response element driving beta-lactamase), forskolin EC10, beta-lactamase ratio; Potency, µM (titrated, usually from 38.2 µM), inactives show at the top dose activity change, negative = inhibition, hits mostly activators; hit rate 2.5% among 71,000; active = well fitted activation curve with a large enough effect in the signal ratio, with a control signal flat, not every such curve was filed as active; inconclusive = small, poorly fitted or top-dose-only effect, or effect the other way, or a change in a side signal; the % refers to the signal ratio; note: potency is the fitted concentration of half-maximal effect; % of control where 0% means no effect
#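 CRE-bla CHO reporter cells treated with compound titration plus EC10 NKH 477 (water-soluble forskolin), incubated 3 h at 37 °C; CCF4 loading 2 h at room temperature, 460/530 nm emission ratio read, AC50 values derived for positive or negative modulators.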
# IkB sig inh = suppresses IkB signaling in ABC-DLBCL reporter cells; AID 445; hit rate 0.04% among 110,000; ABC-DLBCL IkBa-CBG/CBR dual luciferase ratio, 4 h; response scale: scaled: untreated 0%, proteasome inhibitor 100%; Potency, µM (highest dose often 57.1 µM), for the others: top-dose IkBa stabilization activation; active = well fitted curve in the direction sought with a large enough effect in the signal ratio, not every such curve was filed as active; inconclusive = small, poorly fitted or top-dose-only effect, or a change in a side signal; the % refers to the signal ratio;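 note: potency is the fitted concentration of half-maximal effect; the direction sought is a rising ratio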
#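 Luminescence ratio of IκBα-fused green versus native red beetle luciferase in OCI-Ly3 cells, 4 h post-doxycycline with compound; red signal alone, scaled from basal (0%) to zero light (-100%), flagged nonspecific or cytotoxic effects.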
# * marks the source's active call; other numbers are inactive results; u = inconclusive; x = not tested or not shown; [ ] = another dose, or the depositor's remark. Unless noted, calls come from the whole dose curve; as a rule, active = well fitted curve in the direction sought with a large enough effect; inconclusive = small, poorly fitted or top-dose-only effect, or another doubt; inactive = no such curve, though single readings can be large; an effect the other way counts as inactive or inconclusive.
SMILES,ERK AVP inh,HBB splice mod,GFP derepression,CRE Fsk mod,IkB sig inh
COc1ccc(COC(=O)N/N=C2/C[C@@H](O)[C@@H](O)[C@@H]3[C@@H]4C(=O)N(C[C@@H]5CCCO5)C(=O)[C@H]4CC[C@H]23)cc1,27%[11.5 µM],4%[9.22 µM],x,x,x
CN1CCN(c2ncc3nc(-c4cccc(C#N)c4)c(=O)n(CCC#N)c3n2)CC1,-7%,-1%,0%[9.22 µM],10µM*,0%[11.4 µM]
CCOC(=O)NCCc1c(C)nc2c(c(C)nn2C(C)(C)C)c1C,-19%,-3%,5%,5µM*,u
COC(=O)[C@H](Cc1ccccc1)NC(=O)[C@@H](C)CO,-14%[11.5 µM],2%[9.22 µM],x,x,x
COc1cc(NC(=O)c2cc3cc4ccc(OC)c(Cl)c4nc3s2)cc(OC)c1,x,x,x,x,2%
N#C[C@@H](Cc1ccc(O)c(O)c1)C(=O)N1CCc2ccccc21,u,1%,-1%,u,2%
CCCc1nnc2n1N=C(c1ccc(OC)c(OC)c1)CS2,16µM*,-3%[57.5 µM],-1%,6.3µM*,-3%
CCOc1ccc(C2=Nn3c(nnc3-c3ccc(OC)cc3)SC2)cc1,u,1%[57.5 µM],-2%,13µM*,0%
N#Cc1c(C(F)(F)F)cc(-c2ccccc2)nc1SCc1nc(N)nc(N2CCOCC2)n1,-5%,10µM*,10µM*,u,-2%
COc1ccccc1NC(=O)c1sc2nc(-c3ccco3)ccc2c1N,-10%,-1%,5%,u,-1%
CC1(C)Cc2c(C#N)c(NC3CCCCC3)nc(-c3ccco3)c2CO1,x,0%,x,3.2µM*,3%
Cn1c(=O)c(-c2ccccc2)nc2cnc(Nc3ccccc3)nc21,-15%,-2%,-5%[9.22 µM],u,-6%[11.4 µM]
COC(=O)c1c(NC(=O)c2ccco2)sc(C(=O)Nc2ccc(F)cc2)c1C,-7%,0%[57.5 µM],1%,3%,-1%
Cc1noc(C)c1CSc1nc2[nH]ncc2c(=O)n1-c1ccccc1,13µM*,-2%,4%,10µM*,4%
Nc1nnc(-c2ccccc2)c(-c2ccccc2)n1,-32%,-1%,2%,u,-4%
CNC(=O)[C@@H](Cc1ccccc1)N(C)C(=O)[C@@H](Cc1ccc2ccccc2c1)N(C)C(=O)/C=C/CC(C)(C)N,5%,-1%,x,x,x
N#CC(C(=O)NC1CCCCC1)c1nc2ccccc2nc1N1CCCCC1 (configuration not stated),4%,0%[57.5 µM],2%,-2%,-1%
CN1CCc2c(sc3c2C(=O)NC(c2ccco2)N3)C1 (configuration not stated),u,3%[1.84 µM],-4%,13µM*,1%
CC(c1nnc(SCC(=O)c2c(N)n(C)c(=O)n(C)c2=O)n1-c1ccc(Cl)cc1)N(C)C (configuration not stated),40µM*,0%[57.5 µM],2%,1%,0%
CCn1cc(C(=O)OCc2ccccc2)c(=O)c2ccc(C)nc21,u,-1%,-2%,13µM*,-2%
COc1cc2c(cc1OC)-c1nncn1C(C)(C)C2,-22%,6%,2%,13µM*,-2%
CC(C)Sc1nc2c(cnn2-c2ccccc2)c(=O)[nH]1,x,0%,x,-5%,u
COc1ccc(CNc2nc(-c3ccccc3OC)nc3ccccc23)c(OC)c1,-14%,0%,u,10µM*,0%[11.4 µM]
CN(C)CCC(=O)[C@@]1(O)CC[C@H]2[C@H]3CC=C4C[C@@H](O)CC[C@]4(C)[C@H]3CC[C@]21C,-14%[11.5 µM],3%[9.22 µM],u,-11%[7.6 µM],5µM*
CCOCCOC(=O)c1[nH]c2c(c1C)C(=O)CC(c1ccc(N(C)C)cc1)C2 (configuration not stated),25µM*,-1%,-2%,-1%,4%
SMILES,ERK AVP inh,HBB splice mod,GFP derepression,CRE Fsk mod,IkB sig inh
O=C(CSc1nc2c([nH]c3ccccc32)c(=O)n1-c1ccc(F)cc1)N1CCc2ccccc21,x,x,x,x,-1%
O=S1(=O)C=C(Sc2nc3ccccc3s2)c2ccccc21,13µM*,-2%,-1%,10%,u
COc1ccccc1CNc1ncncc1-c1ccc2c(c1)OCO2,-26%,-1%,0%[9.22 µM],u,1%[11.4 µM]
Cc1cc(Nc2ccccc2)nc(-c2ccccc2O)n1,32µM*,-1%,1%,-3%,0%
CCc1ccccc1N(C)C(=O)Nc1cn(CC(C)C)c(=O)c2ccccc12,x,x,x,x,-2%
Cc1cc2ccccc2n1CCNC(=O)C1CC1,x,-1%,x,13µM*,1%
COc1ccc2oc(=O)cc(CN3CCN(c4ccccc4OC)CC3)c2c1,x,x,x,x,2%
CC1(C(=O)Nc2nccs2)Cc2ccccc2C(=O)O1 (configuration not stated),25µM*,-2%,3%,u,u
CCOC(=O)C1CCCN(C(=O)c2cc3nc(-c4cccc(OC)c4)cc(C(F)(F)F)n3n2)C1 (configuration not stated),16µM*,-1%,3%,-17%,u
O=C(O)[C@@H](O)[C@@H](O)[C@@H](O)[C@@H](O)C(=O)O (tested in a mixture with another compound),-23%[25.7 µM],2%[20.6 µM],5%[20.6 µM],2%[17.1 µM],0%[25.6 µM]
COC(=O)c1ccc(OCC2c3cc(OC)c(OC)cc3CCN2C(=O)c2ccco2)cc1 (configuration not stated),u,5%[0.369 µM],0%,1.6µM*,u
CCn1c(=O)n(-c2ccc(F)c(Cl)c2)c(=O)c2sc3ccccc3c21,x,x,x,x,0%
CCOC(=O)c1c(C)[nH]c(C)c1S(=O)(=O)N1CCCC(C(=O)NCc2cccc(C)c2)C1 (configuration not stated),x,x,x,x,1%
O=C(CCn1c(=O)c2ccccc2n(Cc2cccc(F)c2)c1=O)NCc1ccc2c(c1)OCO2,x,x,x,x,3%
c1ccc(-c2cc3c(N4CCOCC4)ncnc3s2)cc1,20µM*,-2%,-3%,-3%,u
Clc1ccccc1-c1nnc2sc(-c3ccncc3)nn12,x,0%,x,16%,1%
CCCCn1c(=O)[nH]c(=O)c2c1nc(COc1ccc(C#N)cc1)n2CCC,4%,-1%,1%,u,-1%
Cc1c(N=Cc2ccco2)c(=O)n(-c2ccccc2)n1C,-15%,-5%[0.0738 µM],-2%,-1%[7.6 µM],0%
Cc1ccc(-n2ncc3c(=O)[nH]c(SC(C)C)nc32)cc1,x,0%,x,2µM*,-2%
Cc1cc(Nc2cccc(F)c2)nc(-c2ccccc2O)n1,7.9µM*,4%[0.369 µM],0%,u,u
COc1cc(-c2nnc(SCC(=O)c3ccc(C)cc3)o2)cc(OC)c1OC,0%,0%,2%,2.5µM*,3%
CCCN(C(=O)C1CCN(S(=O)(=O)c2c(C)noc2/C=C/c2ccc(C)cc2)CC1)c1ccccc1F,x,x,x,x,-1%
COC(=O)c1ccc(C(NC(=O)OCc2ccccc2)/C(=C/[C@@H](C)C(=O)Nc2ccc(OC)cc2)c2cccnc2)cc1 (some centres not stated),20%,0%,x,-25%,x
COC(=O)N1CCC2(CCCN(Cc3nccs3)C2)CC1,-24%,2%,2%[9.22 µM],2%,3%[11.4 µM]

# Compound activity: PubChem BioAssay, National Center for Advancing Translational Sciences (NCATS)
